Experimental findings from ChEMBL document CHEMBL1157539, “Thousands of chemical starting points for antimalarial lead identification” (Nature, 2010) are described below.

For this test, the system named is HepG2. In words: GSK_TCMDC: Percent inhibition of human HepG2 cell line. Test compounds present at 10uM. Format: functional.
A word on the Inhibition: it is the relative decrease from the control value, in per cent. `N#Cc1ccc(-c2ccc(C(=O)NCCCCN3CCC(c4cc(Br)c5c(c4O)CCCC5)CC3)cc2)cc1` gave an Inhibition of 93%.
Next, `COc1ccc2[nH]c(C)cc(=NN=Cc3cccc(F)c3)c2c1`: 2%; `CC(C)c1ccc(CN2CCC(NC(=O)c3ccc(-c4ccccc4F)s3)CC2)cc1.O=C(O)C(F)(F)F`: 46%.
Next, `CN1CCc2cc(NS(=O)(=O)c3ccc(-c4ccc(Cl)s4)cc3)c(N3CCCCC3)cc2CC1.Cl`: 14%; `CCN(CC)CCCN(CCCN(CC)CC)c1cc(C)nc(Nc2ccc(Cl)cc2)n1.O=C(O)C(=O)O`: 11%.
Next, `COc1ccc(NC(=O)Nc2cccc(-c3cccc(-c4nc5ccccc5[nH]4)c3)c2)cc1`: 41%; `O=C(Nc1cccnc1)c1cc(-c2cccnc2)nc2ccc(Cl)cc12`: 45%; `COc1ccc2nc(SC(C)C(=O)c3c[nH]c4ccccc34)[nH]c2c1` (stereo not given): 0%.
`CCCOc1ccc2ccccc2c1CNCCCCCCNCc1c(OCCC)ccc2ccccc12.CS(=O)(=O)O` gave an Inhibition of 100%.
In the case of `OC(CNCCCc1ccccc1)c1cc(OCc2ccccc2)cc(OCc2ccccc2)c1` (stereo not given) it was 8%.
In the case of `CCCNCc1ccc(-c2ccc(CN(Cc3cnc(C)cn3)C(=O)CC#N)cc2)nc1.O=C(O)C(F)(F)F` it was 4%.
In the case of `CCCCN1CCCN(Cc2cccc(NC(=O)c3ccc(-c4ccccc4)cc3)c2)CC1.O=C(O)C(F)(F)F` it was 19%; in that of `COc1cccc(CCc2c(CCNCCCCCCNCCc3ccccc3)ccc(OC)c2OC)c1.Cl`, 100%.
As to `Nc1nc2c(ncn2COC(COCc2ccccc2)COCc2ccccc2)c(=O)[nH]1.Nc1nc2ncn(COC(COCc3ccccc3)COCc3ccccc3)c2c(=O)[nH]1`, the Inhibition turned out to be 18%.
Next, `O=C(O)C(F)(F)F.O=C1OC2(CN1CC1CCN(Cc3ccc(-n4ccnc4)cc3)C1)c1ccccc1-c1ccccc12` (stereo not given): 25%; `O=C(Nc1ccc(Br)cc1)N1CCC(n2c(-c3ccccc3)nc3cccnc32)CC1`: 36%.
In the case of `COC(=O)c1ccc(-c2ccc(-c3cccnc3)cc2C)cc1` it was 81%.
On to `N=C(N)NC(=O)Nc1cc(F)c(Cl)c(Br)c1`, for which the Inhibition is recorded as 0%.
Turning to `O=C(NCCCCN1CCC(c2c[nH]c3ccccc23)CC1)c1sc(-c2ccc(C(F)(F)F)cc2)nc1CO`, the Inhibition is 34%.
In the case of `COc1cccc(CCc2cccc(CNC(C)=O)c2)c1` it was 2%; in that of `COc1cc(CNC[C@@H](O)[C@H](Cc2ccccc2)NC(=O)c2cc(OC(C)C)cc(N3CCCCS3(=O)=O)c2)cc(OC)c1.Cl`, 7%; in that of `COc1ccc(C(=O)CCc2ccc(O)cc2)cc1`, 0%.
In turn, `COc1ccc(Cl)c(CC2c3cc(O)c(Cl)cc3CCN2C)c1.Cl` (stereo not given) registered an Inhibition of 9%.
Compound `Br.CC1(C)NC(N)=NC(=N)N1OCCOc1ccc2ccccc2c1` returned an Inhibition of 70%.
In the case of `CN(C)c1cc2c(Nc3ccc4nc(Cc5ccccc5)[nH]c4c3)ncnc2cn1` [GW301888X] it was 11%; in that of `CCN(CC)CCCNc1cc[n+]([O-])c2cc3ccccc3cc12`, 13%.
Next, `O=C(CC(=O)C(F)(F)F)c1ccc2c(c1)OCO2`: 44%; `CCNC(=O)N[C@@H]1CN[C@@H](C#Cc2cc3c(Nc4ccc(OCc5cccc(F)c5)c(Cl)c4)ncnc3s2)C1`: 0%; `Nc1cc2c(C3CCN(CC4CCN(C(=O)/C=C/c5ccc(Cl)c(Cl)c5)CC4)CC3)c[nH]c2cn1`: 0%.
In the case of `CN(C)Cc1ccc(CN2CCN(CCOc3ccc(-c4ccc(Cl)cc4)cc3)CC2)o1` it was 75%.
`COC(=O)c1noc(C)c1I` gave an Inhibition of 5%.
Next, `Cc1cc(N2CCOCC2)nc(Nc2ccc(NC(=O)c3cccc4ccccc34)cc2)n1`: 44%; `CC(CNCc1cn(Cc2cc(Br)cc(Br)c2)c2ccccc12)CNc1cc(=O)c2ccccc2[nH]1` (stereo not given): 10%; `CN(C)CC1CCCN1Cc1ccccc1-c1cnn(C)c(=O)c1Oc1ccc(F)cc1.O=C(O)C(F)(F)F` (stereo not given): 29%.
Next, `Cl.Oc1cccc(Nc2nc(NCC3CCCO3)c3ccccc3n2)c1` (stereo not given): 0%; `Cc1cc(N(C)C)nc(Nc2ccc(NC(=O)CCc3ccccc3)cc2)n1`: 20%.
Next, `COc1cc2nccc(Nc3ccc(Oc4ccccc4)cc3)c2cc1OC.Cl`: 13%; `CCC(c1ccccc1)c1nn2c(-c3cccs3)nnc2s1` (stereo not given): 10%.
`COc1cc(Cc2cnc(N)nc2N)cc(OCCNC(=O)OCc2ccccc2)c1OC` came in with an Inhibition of 6%.
Next, `CCc1cc(-c2onc(C(F)(F)F)c2-c2ccccc2)c(O)cc1OC`: 16%.
